# MARV entry inh – blocks Marburg virus binding to or entry into cells | Marburg virus pseudotyped entry inhibition, cell reporter | Potency, µM (doses to about 37.8 µM), for inactives: at the highest dose activity change, negative = inhibition, usual class: inhibitors | actives 1.8% (n = 300,000); calls by dose curve; tested in HEK293 cells; note: potency is the fitted concentration of half-maximal effect
# HCV inhibitor – inhibitors of hepatitis C virus infection | Huh7.5.1 HCVcc-Cre infection, luciferase reporter, 44 h | Potency, µM (titrated, usually from 41.8 µM), without a hit: top-dose activity change, negative = inhibition, most hits filed as inhibitors | AID 651820 | actives 3.4% (n = 340,000); active = well fitted inhibition curve with a large enough effect; inconclusive = small, poorly fitted or top-dose-only effect, or another doubt; inactive = no such curve, though single readings can be large or run the other way; note: potency is the fitted concentration of half-maximal effect
#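 After 44 h co-culture of compound, cells and HCVcc-Cre (~0.5 moi), substrate is added for 15 min at room temperature and luciferase measured over 15 sec. Cells were seeded at 1,000/well and pre-cultured 4 h.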
# FMDV inh – blocks foot and mouth disease virus; Potency, µM (series often up to 57.9 µM), inactives show at the highest dose activity change, negative = inhibition, hits mostly inhibitors; AID 1159524; FMDV antiviral cell-based qHTS; actives 1.2% (n = 410,000); calls by dose curve; tested in HEK293T cells; note: read-out not given here; potency is the fitted concentration of half-maximal effect; nearly all actives have a fitted effect of over 45% in size
# LASV entry inh – inhibitors of Lassa virus binding or cell entry. Lassa virus pseudotype entry inhibition, cell reporter. Potency, µM (titrated, usually from 37.9 µM), inactives show top-dose activity change, negative = inhibition, hits mostly inhibitors. actives 1.2% (n = 300,000). AID 540256; calls by dose curve; tested in HEK293 cells; note: potency is the fitted concentration of half-maximal effect; nearly all actives have a fitted effect of over 50% in size
# HCMV antiviral – human cytomegalovirus inhibition | AID 1259415 | actives 4.5% (n = 410,000) | HFF cells, HCMV-luciferase reporter, 72 h; active compounds read low | activity change, negative = inhibition, % at 57.5 µM; in the data active = activity change below about -60%; inconclusive = no clear call, values can overlap the other calls; inactive = above about -39%
#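 Two compound doses tested in HFFs infected with HCMV-luciferase, MOI 1 PFU/cell, 72 h at 37C. Lysate luminescence read with OneGlo; data normalized against buffer-only and 10uM Salinomycin inhibitor controls.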
# The depositor's hits bear a star; ? = inconclusive; . = no result given; + = active, no number; [ ] = another dose, or the depositor's remark. A selection: hits, their analogues and other compounds. The true share with any hit is near 7.9%. % is set by controls: 0 for no effect and ±100 for the full control effect.
SMILES,MARV entry inh,HCV inhibitor,FMDV inh,LASV entry inh,HCMV antiviral
COc1ccc(C(=O)/C=C/C(=O)N(CC(=O)NCCC(C)C)Cc2cccs2)c(O)c1,21µM*,11µM*,3.5µM*,?,-100*
O=C(Nc1ncccc1O)c1cccc(S(=O)(=O)N2CCN(c3ccc(F)cc3)CC2)c1,-1%,-10%,-20%,-2%,-5
CCOC(=O)c1sc(NC(=O)CC(C)c2ccccc2)nc1C (configuration not stated),5.6µM*,?,-24%,?,-4
O=C(NC(=S)Nc1ccc(CN2CCOCC2)cc1)c1cc2ccccc2o1,.,-9%,9%,.,-70*
CCOC(=O)C1(CC2CCCCO2)CCN(C(=O)Nc2ccccc2CC)CC1 (configuration not stated),.,9%,-18%,.,-65*
NCCC[C@@](N)(C(=O)O)C(F)F,-5%,.,.,.,.
COc1cc2nc(NC(=O)c3ccc(S(=O)(=O)N4CCCC4)cc3)sc2cc1OC,.,.,0%,22%[46.1 µM],-63*
Cc1cccc(Nc2nc(N)c([N+](=O)[O-])c(N3CC(C)OC(C)C3)n2)c1 (configuration not stated),.,10µM*,3.2µM*,.,10
Cc1ccc(Cn2c(CO)cnc2SCc2cccc(F)c2)cc1,.,.,-2%,?,-11
O=C(OCc1nnc(-c2ccccc2)o1)c1cn(-c2ccccc2)nc1-c1ccccc1,?,11µM*,-19%,13%,-1
COC(=O)c1cc(CNC(=O)c2cccc(C)c2)cc(NC(=O)c2ccncc2)c1,.,.,-6%,.,.
CCc1nc2ccc(C(=O)Nc3ccc(OC)c(OC)c3)cn2c1N(C)Cc1cccs1,.,.,-6%,.,-79*
COc1ccc(C2CC(=O)C=C(NCc3ccc4c(c3)OCO4)C2)cc1 (configuration not stated),.,?,18%,.,6
CCn1cc2nc(SCC(=O)Nc3cc(OC)ccc3OC)n(Cc3ccc(Cl)cc3)c(=O)c2n1,13µM*,.,-5%,-2%[46.1 µM],3
CCc1c(C)nc2ncnn2c1N1CCCC(C(=O)NCCc2ccccc2)C1 (configuration not stated),-23%,-26%,-6%,2%,-23
O=C1CCCC=C1[C@@H](O)COCc1ccccc1,3%[14.2 µM],.,.,.,.
Oc1ccc(C=Nc2ccc3ncccc3c2)c(O)c1,-3%,.,.,.,.
Cc1ccc(S(=O)(=O)N(CC(=O)NCc2ccco2)C2CCCCC2)cc1,-13%,3.5µM*,.,-20%,64
